# In PubChem BioAssay (NCI):
# About 83,000 compounds went through this panel and 20% of them were active in at least one assay; those are over-represented in the sample as a whole.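 Compound tested at a single concentration for 48 hours in 96-well plates; a percent growth value below 10 was scored as active.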 A number with no mark means an inactive call. Activity calls are given as the source filed them.
# Legend:
# Experiment in all cases: NCI-60 one-dose screen, 48 h (100 = growth as untreated, 0 = no growth, -100 = all killed)
# Settings in all cases: 10 µM unless noted
# NCI-H23 lung = tested on: NCI-H23 lung
# NCI-H226 lung = tested on: NCI-H226 lung
# NCI-H322M lung = tested on: NCI-H322M lung
# HOP-62 NSCLC = tested on: HOP-62 NSCLC
# NCI-H460 lung = tested on: NCI-H460 lung
# HOP-92 NSCLC = tested on: HOP-92 NSCLC
# NCI-H522 lung = tested on: NCI-H522 lung
# A549/ATCC NSCLC = tested on: A549/ATCC NSCLC
# 786-0 renal = tested on: 786-0 renal
# COLO 205 colon = tested on: COLO 205 colon
# DU-145 prostate = tested on: DU-145 prostate
# K-562 leukemia = tested on: K-562 leukemia
# MALME-3M melanoma = tested on: MALME-3M melanoma
# MDA-MB-231 breast = tested on: MDA-MB-231 breast
# RXF 393 renal = tested on: RXF 393 renal
# SF-268 CNS = tested on: SF-268 CNS
# SF-295 CNS = tested on: SF-295 CNS
# SF-539 CNS = tested on: SF-539 CNS
# UACC-257 melanoma = tested on: UACC-257 melanoma
# M14 melanoma = tested on: M14 melanoma
SMILES,growth (NCI-H23 lung),growth (NCI-H226 lung) [%],growth (NCI-H322M lung) [%],growth (HOP-62 NSCLC) [%],growth (NCI-H460 lung),growth (HOP-92 NSCLC),growth (NCI-H522 lung),growth (A549/ATCC NSCLC),growth (786-0 renal),growth (COLO 205 colon),growth (DU-145 prostate),growth (K-562 leukemia),growth (MALME-3M melanoma),growth (MDA-MB-231 breast),growth (RXF 393 renal),growth (SF-268 CNS) [%],growth (SF-295 CNS),growth (SF-539 CNS),growth (UACC-257 melanoma),growth (M14 melanoma)
CCOC(=O)c1ccc(NC(=O)c2nc(-c3cc(OC)c(OC)c(OC)c3)n(-c3ccc(Cl)cc3)n2)cc1,91.3%,90.9,81.1,97.6,97.1%,71.8%,67.2%,88.9%,93.5%,104%,102%,85.7%,91.4%,69.4%,86.3%,84,96.9%,97%,96.5%,97.6%
CCCn1cc2c(=O)nc3sc(Cc4ccccc4)c(C)n3c2n1,103%,107,98.5,102,101%,88.4%,75%,83.5%,99.1%,109%,104%,77.5%,112%,99.3%,119%,94.8,120%,99.7%,88.3%,112%
O=C(NCCCl)Nc1ncccc1OCc1ccccc1,99.6%,104,92.4,100,101%,103%,85.3%,103%,100%,106%,105%,103%,103%,101%,108%,102,99.9%,106%,107%,99.8%
COC(=O)Nc1nc2ccc(S(=O)c3ccccc3)cc2[nH]1 (stereo not given),64.4%,92.9,88,99.4,60.3%,75.5%,65.8%,57.7%,80.4%,67.5%,96.3%,29.9%,83.7%,68.4%,107%,84.8,58.4%,73.6%,73.9%,44.5%
N=C(N)c1ccc(-c2ccc(-c3ccc(Cl)cc3Cl)s2)cc1,56.5%,77.9,13.9,34.1,-66.3% (active),75.2%,-28.6% (active),-30.2% (active),-18% (active),-31.6% (active),-24.7% (active),-7.11% (active),73.9%,-38% (active),87.3%,42.4,-30.6% (active),-28.9% (active),88%,41.5%
CC1CCc2c(C(=O)Nc3ncc(Cc4cccc([N+](=O)[O-])c4)s3)csc2C1 (stereo not given),36.6%,54.1,33.1,26.8,11.2%,58.9%,2.96% (active),34.4%,30.1%,10.8%,18%,23.8%,51%,23.6%,-24.1% (active),43.9,14.3%,-7.87% (active),52%,6.98% (active)
Nc1ncnc2c1c(-c1cccc(Cl)c1)nn2CC(=O)N1CCOCC1,97.5%,93,102,109,107%,105%,102%,99.9%,94.8%,116%,111%,105%,110%,104%,99%,98.4,98.6%,96.2%,103%,104%
CC(C)=CCC[C@](C)(O)[C@H]1CC[C@]2(C)[C@@H]1CC[C@@H]1[C@@]3(C)C/C(=C/c4ccco4)C(=O)C(C)(C)[C@@H]3CC[C@]12C,101%,103,103,102,106%,98.2%,102%,107%,99.6%,110%,113%,99.2%,107%,101%,111%,101,100%,102%,109%,104%
COc1ccc(/C=N\Nc2nc(SCCC(C)C)nc(-c3ccc(OC)cc3)c2C#N)cc1,72.1%,88.9,80.8,18.4,13.9%,63.2%,60.5%,70.9%,-2.8% (active),68%,72.8%,82%,64.6%,77.6%,80.5%,78.9,17.4%,24.6%,91.6%,87.6%
CCOC(=O)C1=C(c2ccccc2)N=C2SC=C(c3ccc(Cl)cc3)N2C1c1ccc(Cl)cc1 (stereo not given),64.2%,79.5,88.5,91.6,83.3%,69.8%,79.9%,77%,84.4%,76.2%,87.7%,73.8%,87.2%,74.2%,72%,78.8,88.9%,92.8%,64.9%,82.8%
Nc1nc(N)c(-c2ccc(Cl)c(Cl)c2)c(CBr)n1,78.3%,93.3,78.4,102,25.7%,99%,9.79% (active),27%,52%,76.6%,83.2%,36.8%,89%,82.2%,90.6%,94,55.7%,65.4%,68.5%,50.5%
Cc1ccc(C[P+](c2ccccc2)(c2ccccc2)c2ccccc2)cc1,-9.16% (active),16.1,38.8,13.5,3.04% (active),-0.267% (active),10.3%,26.9%,25.6%,-15.5% (active),7.44% (active),2.1% (active),10.1%,18.7%,16.6%,15.5,2.31% (active),16.3%,3.36% (active),5.62% (active)
Cn1ccnc1C(=O)/C=C/c1ccc(CC(=O)Nc2cc(C(F)(F)F)cc(C(F)(F)F)c2)cc1,85.4%,91.4,73.2,85.9,55.3%,87%,77.4%,60.1%,65.6%,98.3%,73.4%,61.6%,77.9%,78.1%,56.2%,64.9,84.3%,67.1%,72.8%,80.5%
Cc1ccc(/C=C2\COc3ccc(O)cc3C2=O)cc1,94.7%,97.3,99.6,103,100%,97.4%,4.44% (active),89.7%,86.7%,94.3%,103%,17.9%,90.3%,90.7%,96.3%,86.3,105%,98.7%,103%,93.1%
COc1ccc(-c2cc(-c3cc(OC)c(OC)c(OC)c3)c(C#N)c(=O)n2CCCCC(=O)NO)cc1,67.4%,82.3,75.1,65,55.3%,51.9%,54.6%,71.9%,83.7%,84.3%,64.1%,32.6%,33.1%,55.6%,53.1%,87.9,78.7%,57.7%,71.7%,56.9%
COC(=O)c1c(C)nc(C)c2c1C(=O)C(Br)=C(NCc1ccccc1)C2=O,5.25% (active),71,31.4,87.1,11.7%,86.9%,22%,18.2%,51.6%,-11.8% (active),38%,21%,-75.4% (active),14.8%,52.4%,33,30.1%,7.13% (active),-7.87% (active),14%
